Laboratory results as given in ChEMBL document CHEMBL4513216, “Probing the Open Global Health Chemical Diversity Library for Multistage-Active Starting Points for Next-Generation Antimalarials” (ACS Infect Dis, 2020).
The campaign covered roughly 69,000 compounds. About 8,600 (12%) showed an effect of 50% or more. The sample holds strong results, similar compounds and a random draw of the others, so the mix is not that of the screen.

What follows are compounds tested on Plasmodium berghei (assay: Screen against P. berghei liver stage (PbLuc), transformed with Luciferase, at 10uM). Details: tested at 10 uM.
Type: functional, HepG2
Work on `CN(C)S(=O)(=O)N1CCN(c2cc(-n3cccc3)ncn2)CC1` yielded an INHIBITION of 14.4%. In the case of `O=C(NCCCn1nc2ccccn2c1=O)Nc1ccccc1Cl`, the INHIBITION was 7.12%. Compound `CCC(C#N)NC(=O)c1cc(Br)c2c(c1)OCCO2` (stereo not given) has an INHIBITION of -36.1%. In the case of `CC(C)N1CCOC(Cc2nn3c(Cc4ccccc4)nnc3s2)C1` (stereo not given), the INHIBITION was 45.5%. `O=C1NC2(CCN(CCc3ccccc3)CC2)CC1c1ccccc1` (stereo not given) was tested, and the INHIBITION was 52.6%. `CCN(CC)S(=O)(=O)N(CC)Cc1ccc2c(c1)OCCO2` showed an INHIBITION of -19.9%. `COC(=O)c1cc(CN2CCN(c3nc(C)cnc3C)CC2)ccc1O` gave an INHIBITION of 51.2%. `Cc1ccc(Cc2cnc(NC(=O)C3CNC(=O)N3)s2)cc1F` (stereo not given) was tested, and the INHIBITION was 55.5%. `CCn1c(=O)nc(N)c2c(-c3ccc(OC)cc3)csc21` gave an INHIBITION of 23.9%. `CN(Cc1cccs1)C(=O)CN1CCCC(Cn2cncn2)C1` (stereo not given) was tested, and the INHIBITION was -4.16%. `CN(C)C(=O)C1(CCCc2ccccn2)CCN1Cc1nccn1C` (stereo not given) gave an INHIBITION of 5.34%. Work on `c1cncc(CN2CCCC(Nc3ncnc4c3CCNCC4)C2)c1` (stereo not given) yielded an INHIBITION of 20.9%. `Cn1nc(N2CCCC(C(=O)Nc3nc4ccccc4[nH]3)C2)ccc1=O` (stereo not given) showed an INHIBITION of 51%. `CN(Cc1cnc2ccccc2c1)C(=O)C(c1ccccc1F)N(C)C` (stereo not given) showed an INHIBITION of 4.64%. `CC(C)n1nc(CN2CCOCC2)c2c1CN(C(=O)c1ccno1)C2` showed an INHIBITION of 62.3%. In the case of `CC(C)NC(=O)CN(C)C(=O)c1csc(Cc2ccccc2F)n1`, the INHIBITION was 23.1%. `CCC(CC)C(=O)N1CCC(c2nn(CCN)c3nccnc23)C1` (stereo not given) showed an INHIBITION of 41.2%. `O[C@H]1CN(CCOc2ccc(F)cc2)CC[C@@]12CCCO2` was tested, and the INHIBITION was 62.9%. `NC(=O)COc1ccc(C(=O)N2CCCC(n3ccnc3)C2)cc1` (stereo not given) gave an INHIBITION of -19.4%. `N#Cc1ccc(N2CCCN(c3nccs3)CC2)nc1` gave an INHIBITION of -28.2%. In the case of `Cc1nc(N)ncc1C(=O)N1CCCC(CCc2ccccc2F)C1` (stereo not given), the INHIBITION was 43.9%. `COCCN(C)C[C@@H]1CCC[C@@H]2CN(c3cc(OC)ncn3)C[C@@H]21` showed an INHIBITION of 41.5%. In the case of `Cc1cc(C)nc(C2CCN(C(=O)c3cnco3)C2)n1` (stereo not given), the INHIBITION was -8.12%. Compound `Cc1noc(C)c1CN(C)Cn1c(=O)n(C)c2ccccc21` has an INHIBITION of 28.2%. Compound `Cn1cccc1C(O)CNS(=O)(=O)c1ccccc1Br` (stereo not given) has an INHIBITION of -29.2%. In the case of `O=C(Nc1ccccc1)[C@H]1C[C@H]2CN(C(=O)Nc3ccccc3)C[C@@H]1O2`, the INHIBITION was 7.31%. `COCc1noc(-c2ccc(N3CCCCC3CCCO)nc2)n1` (stereo not given) showed an INHIBITION of 35.8%. `Cn1nc(COc2cccnc2)c2c1CCN(CC1CC1)C2` showed an INHIBITION of 61.1%. For `CC(C)CC(NC(=O)c1cccc(F)c1F)C(=O)Nc1cc[nH]n1` (stereo not given), the INHIBITION was -36.4%. Compound `CN(Cc1ccncc1)C(=O)NCc1cn(-c2ccccc2)nn1` has an INHIBITION of 56.3%. Work on `NC(=O)C1CCN(CC(=O)NCCn2cc(Cl)cn2)CC1` yielded an INHIBITION of 45.2%. Compound `COCC(Nc1nc(N(C)C)nc2c1CCNCC2)c1ccccn1` (stereo not given) has an INHIBITION of 34.9%. Work on `COc1cn(CC(=O)N2CCN(c3ccc(Cl)cc3)CC2)c(C)cc1=O` yielded an INHIBITION of 28.3%. For `COc1cc(-c2n[nH]c(CC#N)n2)cc(OC)c1OC`, the INHIBITION was 12.7%. For `Cc1cccc(N(CCC(N)=O)C(=O)c2ccnc(C)n2)c1`, the INHIBITION was 50.5%. For `FC(F)(F)c1cccc(-c2c[nH]c(C3CCCN3)n2)c1` (stereo not given), the INHIBITION was -14.8%. Work on `CCCn1nc(C(=O)NC2(c3ccc(Cl)cc3)CCCC2)ccc1=O` yielded an INHIBITION of -51.3%. Compound `CN(Cc1cnn(C)c1)C(=O)NCc1cc(Br)cs1` has an INHIBITION of 34.95%. Compound `COCC1c2nnn(C)c2CCN1C(=O)Cc1ccccn1` (stereo not given) has an INHIBITION of -21.3%. Work on `CC(=O)CCCC(=O)N(Cc1ccsc1)CC(C)C` yielded an INHIBITION of 35%. Work on `COc1ccccc1CNCCc1cccc(C(N)=O)c1` yielded an INHIBITION of 2.22%. `CN(CCO)CC1COCCN1C(=O)C1CCCCC1` (stereo not given) gave an INHIBITION of 40.7%. Work on `CC(=O)c1c(F)cccc1NCC(O)c1ccc(F)c(F)c1` (stereo not given) yielded an INHIBITION of 15.7%. Work on `Cn1cnc(S(=O)(=O)N2CCSC3(CCCCC3)C2)c1` yielded an INHIBITION of -37.8%. Compound `CNC(=O)c1cc(C2CCCNC2)n[nH]1` (stereo not given) has an INHIBITION of 5.34%. For `CCn1nc(C)cc1C(=O)N1C[C@H]2CCC[C@@]2(COc2ccccn2)C1`, the INHIBITION was -36.9%. For `Cn1c(C2CCCCN2C(=O)CN2CCCC2=O)nc2ccccc21` (stereo not given), the INHIBITION was 61.5%. `c1ccc(-n2ccc(CN3CCCC(Cn4cncn4)C3)n2)cc1` (stereo not given) gave an INHIBITION of 15.3%. For `Cc1cccc(CN(Cc2ccccn2)Cc2ncc(C(C)(C)C)o2)c1`, the INHIBITION was 71.5%. In the case of `Cc1noc(C)c1C(=O)Nc1ccc2ncn(CC(C)C)c(=O)c2c1`, the INHIBITION was 29.9%. `CCOc1ccc(C#N)cc1NCC(=O)OC` gave an INHIBITION of -38.7%. `Cc1ccc(S(=O)(=O)N2CCOCC2C#N)c(F)c1` (stereo not given) was tested, and the INHIBITION was -26.1%. For `COc1ccc(NC(=O)c2ccccc2NCc2ncnn2C)cc1`, the INHIBITION was 47.4%. With `COCC(C)(O)CNC(=O)c1cc(-c2ccc(F)cc2)nn1C` (stereo not given) the INHIBITION was -89.3%. `CCOCc1nc(-c2cccc(OC)c2OC)n(C2CCN(C)CC2)n1` was tested, and the INHIBITION was 21.2%.
